Source: PubChem
B2AR arrestin ag: qHTS assay of beta-arrestin-biased ligands of beta2-adrenergic receptor: NCGC Sytravon Library Screen; Beta-2 adrenergic receptor (Homo sapiens), P07550; HTLA Tango cells, beta-arrestin recruitment, luciferase luminescence, 18 h; Potency, µM (highest dose often 46.1 µM), most hits filed as activators; 44,000 tested, under 10 active;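 note: potency is the fitted concentration of half-maximal effect; 0% = DMSO and full agonism = EC100 isoproterenol or metaproterenol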
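Tango cells expressing recombinant beta2-AR and beta-arrestin were treated with compounds (up to 46 microM titration) in DMEM with 1% FBS for 18 hr at 37 degrees C. Beta-arrestin recruitment drove tTA-dependent luciferase, read by luminescence; curves were fitted and classed.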
GALK inhibitor: qHTS Assay for Inhibitors of Human Galactokinase (GALK): NCGC Sytravon Library Screen | 44,000 tested, under 10 active | AID 1347072, 2019 | recombinant GALK, Kinase-Glo ATP luminescence, 1 h | Potency, µM (top dose mostly 57.5 µM), for inactives: top-dose activity, negative = inhibition, actives largely listed as inhibitors | P51570;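 note: plate controls were full GALK reaction for no effect and reaction lacking GALK for full effect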
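Reactions with and without enzyme served as controls. GALK at 5 nM phosphorylates 100 uM galactose using 35 uM ATP (HEPES pH 8.0, Mg2+) for 1 h at RT, with luminescence read 10 min after adding Kinase-Glo Plus.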
NTMT1 inhibitor: Primary qHTS for Inhibitors of N-terminal methyltransferase 1 (NTMT1): MTaseGlo Assay; N-terminal Xaa-Pro-Lys N-methyltransferase 1 (Homo sapiens), Q9BV86; NTMT1 MTase-Glo SAH luminescence, purified enzyme; Potency, µM (titrated, usually from 114 µM), inactives show at the highest dose activity change, negative = inhibition, usual class: inhibitors; hit rate 2.5% among 59,000; AID 1645870, 2021;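 note: potency is the fitted concentration of half-maximal effect; plate controls were DMSO vehicle for no effect and no enzyme for full effect; nearly all actives have a fitted effect of over 65% in size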
Target sequence (Q9BV86 whole entry, looked up): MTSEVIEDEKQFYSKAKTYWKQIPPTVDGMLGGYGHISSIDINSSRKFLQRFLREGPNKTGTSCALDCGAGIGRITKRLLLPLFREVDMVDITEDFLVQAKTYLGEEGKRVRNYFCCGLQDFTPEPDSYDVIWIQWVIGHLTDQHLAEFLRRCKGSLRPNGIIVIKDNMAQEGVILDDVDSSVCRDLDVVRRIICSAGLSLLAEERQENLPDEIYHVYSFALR
PTAP-TSG101 blk: qHTS Validation Assay for Inhibitors of HIV-1 Budding by Blocking the Interaction of PTAP/TSG101: Sytravon Library Screen; 44,000 tested, under 10 active; Fluorescence polarization, FITC-PTAP peptide/Tsg101, 20 min; Potency, µM (series often up to 115 µM), actives largely listed as inhibitors; note: potency is the fitted concentration of half-maximal effect; 0% is about no effect
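qHTS FP binding, 20 min r.t.: 10 uM Tsg101 domain + 50 nM FITC-PTAP peptide, pH 7.5 HEPES buffer with TCEP and EDTA.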
HTT promoter inh: Primary qHTS for Identification of Small Molecule Inhibitors of Huntingtin Promoter Activity | HEK293 HTT promoter firefly luciferase reporter, 24 h | Potency, µM (series often up to 57.5 µM), for inactives: at the top dose activity change, negative = inhibition, most hits filed as inhibitors | hit rate 0.93% among 48,000 | AID 1508623, 2021; note: potency is the fitted concentration of half-maximal effect; nearly all actives have a fitted effect of over 50% in size
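Firefly luciferase signal from promoter-reporter HEK293 cells was scaled between vehicle (0%) and zero RLU (-100%). Compounds were tested at final concentrations of up to 57.5 uM over 24 h at 37 degrees C. PTC124 at 50 uM final served as control inhibitor.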
HTT-AS promoter: Primary qHTS for Identification of Small Molecule Activators of Huntingtin-Antisense Promoter Activity; HEK293 HTT-AS promoter firefly luciferase reporter, 24 h; response scale: percent change from vehicle, -100% = no light; hit rate 0.24% among 48,000; Potency, µM (series often up to 57.5 µM), for the others: top-dose activity change, positive = activation, hits mostly activators; note: potency is the fitted concentration of half-maximal effect; nearly all actives have a fitted effect of over 55% in size
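HEK293 luciferase promoter-reporter cells (2,500/well) plated 24 h, then compounds added at up to 57.5 uM final for 24 h at 37 °C. Firefly luminescence by Dual-Glo, normalized to vehicle (0%) and zero RLU (-100%).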
* marks the source's active call; other numbers are inactive results; ! = not confirmed by another sample; [ ] = remark or other dose. Shown is part of a subset that was picked to be rich in hits. Calls come from the whole dose curve; as a rule, active = well fitted curve in the direction sought with a large enough effect; inconclusive = small, poorly fitted or top-dose-only effect, or another doubt; inactive = no such curve, though single readings can be large; an effect the other way counts as inactive or inconclusive.

`COc1ccc(C(=O)NCCc2csc(-c3ccc(Cl)cc3)n2)cc1` gave B2AR arrestin ag inactive, GALK inhibitor -1.8%, NTMT1 inhibitor -1.5%, PTAP-TSG101 blk inactive, HTT promoter inh inconclusive and HTT-AS promoter -18.7%.
`CCOC(=O)c1ccc2ncc(C(=O)OCC)c(NCCc3ccc(OC)c(OC)c3)c2c1` gave B2AR arrestin ag inactive, GALK inhibitor 2.8%, NTMT1 inhibitor -20.5%, PTAP-TSG101 blk inactive, HTT promoter inh -19.1% and HTT-AS promoter -18.4%.
COc1cccc(N2C(=O)c3ccccc3C2=O)n1 was read as NTMT1 inhibitor -12.1%.
CCC(=O)N1CCc2cc(Br)cc(S(=O)(=O)N3CCCC(C(=O)Nc4ccc(OC)cc4OC)C3)c21 (stereo not given) was read as B2AR arrestin ag inactive, GALK inhibitor 6.7%, NTMT1 inhibitor 89.1µM*, PTAP-TSG101 blk inactive, HTT promoter inh -1.3% and HTT-AS promoter -10.7%.
N#Cc1nc(NCCCO)nc(Nc2ccccc2)n1 was read as NTMT1 inhibitor 7.6%.
COc1ccc2cc3cc(C(=O)N4CCN(c5cccc(C(F)(F)F)c5)CC4)sc3nc2c1 was read as B2AR arrestin ag inactive, GALK inhibitor 1.0%, NTMT1 inhibitor 5.6%, PTAP-TSG101 blk inactive, HTT promoter inh -14.2% and HTT-AS promoter -14.8%.
`O=C1NC(=O)C(c2ccccc2[N+](=O)[O-])=C1Nc1ccc(O)c(Cl)c1` gave NTMT1 inhibitor 44.7µM*!, HTT promoter inh -18.3% and HTT-AS promoter -28.2%.
Screening CN[C@H]1CC[C@@H](c2ccc(Cl)c(Cl)c2)c2ccccc21 returned NTMT1 inhibitor 28.2µM*!, HTT promoter inh inconclusive and HTT-AS promoter -38.2%.
Screening Cc1cc(Nc2ncnc3ccc(-c4ccc(CNCCS(C)(=O)=O)o4)cc23)ccc1Oc1ccn2ncnc2c1 returned NTMT1 inhibitor 21.5µM*!, HTT promoter inh inconclusive and HTT-AS promoter -43.8%.
`COc1ccccc1NC(=O)c1ccc2c(Cl)c3c(nc2c1)CCCC3` gave B2AR arrestin ag inactive, GALK inhibitor 9.4%, NTMT1 inhibitor -0.2%, PTAP-TSG101 blk inactive, HTT promoter inh 2.6% and HTT-AS promoter 5.3%.
Cc1oc(-c2ccc(C(=O)NCc3ccccc3Cl)cc2)nc1CN1CCc2ccccc21 was read as B2AR arrestin ag inactive, GALK inhibitor -1.7%, NTMT1 inhibitor -4.3%, PTAP-TSG101 blk inactive, HTT promoter inh 14.1µM* and HTT-AS promoter -34.4%.
Screening O=S(=O)(Nc1ccc(C2CCNCC2)cc1)c1ccc(NCc2cccc(Cl)c2O)cc1 returned NTMT1 inhibitor 22.4µM*.
For CCC(=O)N1CCc2cc(Br)cc(S(=O)(=O)N3CCCC(C(=O)N(C)c4ccc(Br)cc4)C3)c21 (stereo not given) the results were B2AR arrestin ag inactive, GALK inhibitor -0.3%, NTMT1 inhibitor 89.1µM*, PTAP-TSG101 blk inactive, HTT promoter inh -37.3% and HTT-AS promoter -42.0%.
CCOc1ccc(S(=O)(=O)N(C(C)=O)c2ccc3oc(C)c(C(=O)OC)c3c2)cc1 was read as B2AR arrestin ag inactive, GALK inhibitor 0.2%, NTMT1 inhibitor 8.1%, PTAP-TSG101 blk inactive, HTT promoter inh 2.51µM* and HTT-AS promoter -79.1%.
For Cc1cccc(-n2ncc3c(NCCOCCO)ncnc32)c1 the results were B2AR arrestin ag inactive, GALK inhibitor 1.7%, NTMT1 inhibitor inconclusive, PTAP-TSG101 blk inactive, HTT promoter inh 38.6% and HTT-AS promoter 3.98µM*.
